Test results published in PubChem BioAssay (NCI).
This is part of a sample that, as a whole, favours compounds with a hit. Of some 83,000 tested, about 20% had one in any assay.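 Single-concentration screen, 48 h exposure, 96-well plates. Endpoint: percent growth. Below 10 = active.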 The source made the active and inactive calls.

Tests used:
Assay in all cases: NCI-60 one-dose screen, 48 h (100 = growth as untreated, 0 = no growth, -100 = all killed)
Conditions in all cases: 10 µM
HT29 colon = test system: HT29 colon
SNB-75 CNS = test system: SNB-75 CNS
SNB-19 CNS = test system: SNB-19 CNS
U251 CNS = test system: U251 CNS
PC-3 prostate = test system: PC-3 prostate
SK-MEL-5 melanoma = test system: SK-MEL-5 melanoma
UACC-62 melanoma = test system: UACC-62 melanoma
LOX IMVI melanoma = test system: LOX IMVI melanoma
SK-MEL-2 melanoma = test system: SK-MEL-2 melanoma
EKVX NSCLC = test system: EKVX NSCLC
SN12C renal = test system: SN12C renal
UO-31 renal = test system: UO-31 renal
TK-10 renal = test system: TK-10 renal
ACHN renal = test system: ACHN renal
CAKI-1 renal = test system: CAKI-1 renal
CCRF-CEM leukemia = test system: CCRF-CEM leukemia
MOLT-4 leukemia = test system: MOLT-4 leukemia
SR leukemia = test system: SR leukemia
A498 renal = test system: A498 renal

Measured: growth

O=C(CC(c1ccccc1)N1CCOCC1)c1ccccc1 (stereo not given)
active: SR leukemia -32.7%
inactive: HT29 colon 90.1% | SNB-75 CNS 85.8% | SNB-19 CNS 85% | U251 CNS 80.8% | PC-3 prostate 72.1% | SK-MEL-5 melanoma 97.2% | UACC-62 melanoma 93.6% | LOX IMVI melanoma 89% | SK-MEL-2 melanoma 94.7% | EKVX NSCLC 89.3% | SN12C renal 88.5% | UO-31 renal 75.7% | TK-10 renal 99.7% | ACHN renal 103% | CAKI-1 renal 98.8% | CCRF-CEM leukemia 79.6% | MOLT-4 leukemia 82.3%

CCCC(F)C(=O)O (stereo not given)
inactive: HT29 colon 97.5% | SNB-75 CNS 99.2% | SNB-19 CNS 102% | U251 CNS 95.9% | PC-3 prostate 90.5% | SK-MEL-5 melanoma 105% | UACC-62 melanoma 100% | LOX IMVI melanoma 100% | SK-MEL-2 melanoma 107% | SN12C renal 100% | UO-31 renal 77.7% | TK-10 renal 98% | ACHN renal 106% | CAKI-1 renal 86.2% | CCRF-CEM leukemia 94.5% | MOLT-4 leukemia 93% | SR leukemia 91.2%

COc1ccc(N=C2C(=Nc3ccc(OC)cc3)N(c3ccc(N(C)C)cc3)C(=S)N2c2ccc(OC)cc2)cc1
inactive: HT29 colon 84% | SNB-19 CNS 75.1% | U251 CNS 49.3% | PC-3 prostate 52.5% | SK-MEL-5 melanoma 84.8% | UACC-62 melanoma 98.2% | LOX IMVI melanoma 86.3% | SK-MEL-2 melanoma 90.7% | EKVX NSCLC 90.1% | SN12C renal 106% | UO-31 renal 16.3% | TK-10 renal 95.1% | ACHN renal 81.6% | CAKI-1 renal 53.3% | A498 renal 71.1% | CCRF-CEM leukemia 52% | MOLT-4 leukemia 10.8% | SR leukemia 46.3%
active: SNB-75 CNS 8.69%

CC(=O)c1nc2ccccc2n1CCN1CCN(C)CC1
inactive: SNB-19 CNS 73.7% | U251 CNS 28.4% | PC-3 prostate 33.4% | SK-MEL-5 melanoma 38.5% | UACC-62 melanoma 50.7% | LOX IMVI melanoma 36.7% | SK-MEL-2 melanoma 25.4% | SN12C renal 46.7% | UO-31 renal 53.1% | ACHN renal 78% | CAKI-1 renal 94.1% | A498 renal 36.6% | MOLT-4 leukemia 49.9%
active: HT29 colon -3.6% | SNB-75 CNS 6.87% | CCRF-CEM leukemia 3.66% | SR leukemia 6.52%

N#Cc1c(C#N)c(SSc2c(C#N)c(C#N)c(N)n2-c2ccccc2)n(-c2ccccc2)c1N
inactive: HT29 colon 101% | SNB-75 CNS 71.7% | SNB-19 CNS 103% | U251 CNS 114% | PC-3 prostate 49% | SK-MEL-5 melanoma 96.7% | UACC-62 melanoma 94.8% | LOX IMVI melanoma 96.4% | SK-MEL-2 melanoma 98.5% | EKVX NSCLC 107% | SN12C renal 99.3% | UO-31 renal 81.2% | TK-10 renal 107% | ACHN renal 101% | CAKI-1 renal 118% | A498 renal 92.1% | MOLT-4 leukemia 106% | SR leukemia 106%

N#Cc1ncc(-c2ccc(C(F)(F)F)cc2)c(NCc2cc(C(F)(F)F)cc(C(F)(F)F)c2)n1
active: HT29 colon 9.29% | PC-3 prostate 1.54% | SK-MEL-2 melanoma -2.7% | ACHN renal 0.868%
inactive: SNB-75 CNS 37.9% | SNB-19 CNS 29.8% | U251 CNS 27.3% | SK-MEL-5 melanoma 75.3% | UACC-62 melanoma 19.4% | LOX IMVI melanoma 14.9% | SN12C renal 21.8% | UO-31 renal 26.1% | TK-10 renal 47.4% | CAKI-1 renal 17.9% | CCRF-CEM leukemia 10.5% | MOLT-4 leukemia 21.9% | SR leukemia 12.1%

COc1ccc(/C(=C2/O[C@@H]([C@H]3COC(C)(C)O3)[C@H]3OC(C)(C)O[C@@H]23)c2cc(OC)c(OC)c(OC)c2)cc1O
active: SR leukemia -13.6%
inactive: HT29 colon 113% | SNB-75 CNS 24.3% | SNB-19 CNS 27.6% | U251 CNS 61.2% | PC-3 prostate 29.4% | SK-MEL-5 melanoma 61.8% | UACC-62 melanoma 82.9% | LOX IMVI melanoma 47.6% | EKVX NSCLC 101% | SN12C renal 84.5% | UO-31 renal 123% | TK-10 renal 117% | ACHN renal 49.5% | CAKI-1 renal 111% | CCRF-CEM leukemia 60.8% | MOLT-4 leukemia 60.5%

CCCCCCCCCCCCCCCCN(C(C)c1ccccc1)S(=O)(=O)c1ccc(OC)c(N)c1 (stereo not given)
inactive: HT29 colon 100% | SNB-75 CNS 91.5% | SNB-19 CNS 120% | U251 CNS 100% | PC-3 prostate 101% | SK-MEL-5 melanoma 109% | UACC-62 melanoma 103% | LOX IMVI melanoma 91.7% | SK-MEL-2 melanoma 120% | EKVX NSCLC 114% | SN12C renal 118% | UO-31 renal 89.2% | TK-10 renal 122% | ACHN renal 106% | CAKI-1 renal 96.5% | A498 renal 123% | MOLT-4 leukemia 98.8% | SR leukemia 94.2%

COc1ccc(/C=C2/CN(C(=O)c3ccc(C)cc3)C/C(=C\c3ccc(OC)cc3)C2=O)cc1
inactive: HT29 colon 32.9% | SNB-75 CNS 82.7% | SNB-19 CNS 98.5% | U251 CNS 89.4% | PC-3 prostate 68.6% | SK-MEL-5 melanoma 89.1% | UACC-62 melanoma 86.4% | LOX IMVI melanoma 42.1% | SK-MEL-2 melanoma 95.1% | SN12C renal 90.7% | UO-31 renal 58.5% | TK-10 renal 113% | ACHN renal 92% | CAKI-1 renal 85.2% | A498 renal 89.4% | CCRF-CEM leukemia 71.3% | MOLT-4 leukemia 69.3% | SR leukemia 12.8%

CC(=O)N1C/C(=C/c2ccc(Cl)cc2)C(=O)/C(=C/c2ccc(Cl)cc2)C1
active: HT29 colon -62.2% | U251 CNS -76.8% | PC-3 prostate -42.4% | SK-MEL-5 melanoma -52.1% | UACC-62 melanoma -74.6% | LOX IMVI melanoma -79.6% | SK-MEL-2 melanoma -0.636% | SN12C renal -42.4% | UO-31 renal -88.8% | TK-10 renal -15.7% | ACHN renal -46.1% | CAKI-1 renal -15% | A498 renal -5.57% | CCRF-CEM leukemia -13.3% | MOLT-4 leukemia 0.236% | SR leukemia -15.1%
inactive: SNB-75 CNS 30.1% | SNB-19 CNS 15%

CCN1CCN(c2nc3ccccc3c3c(=O)c4ccccc4sc23)CC1
active: HT29 colon 9.96% | SK-MEL-5 melanoma 7.43% | UACC-62 melanoma 7.97% | MOLT-4 leukemia 2.07% | SR leukemia -11.8%
inactive: SNB-75 CNS 44.5% | SNB-19 CNS 67.2% | U251 CNS 27.9% | PC-3 prostate 43.7% | LOX IMVI melanoma 23.5% | SK-MEL-2 melanoma 98.5% | EKVX NSCLC 59.1% | SN12C renal 41.6% | UO-31 renal 29.8% | ACHN renal 22.8% | A498 renal 37%

Cc1cccc2c1O/C(=C\c1ccc([N+](=O)[O-])o1)C2=O
active: HT29 colon -67.4% | U251 CNS -19.7% | PC-3 prostate -36.3% | SK-MEL-5 melanoma -83.5% | UACC-62 melanoma -58.9% | LOX IMVI melanoma -83.6% | SK-MEL-2 melanoma -62.8% | SN12C renal -17.5% | UO-31 renal -62.6% | TK-10 renal -88.2% | ACHN renal -81.9% | CAKI-1 renal -3% | CCRF-CEM leukemia -26.4% | MOLT-4 leukemia -14.7% | SR leukemia 2.46%
inactive: SNB-75 CNS 65% | SNB-19 CNS 44.2% | A498 renal 49%

COc1ccc(Nc2cc(C)nc(NCCCNc3ccnc4cc(Cl)ccc34)n2)cc1
active: HT29 colon -70.2% | SNB-75 CNS -82.5% | SNB-19 CNS 6.85% | U251 CNS -88.8% | PC-3 prostate 7.12% | SK-MEL-5 melanoma -100% | UACC-62 melanoma -89.8% | LOX IMVI melanoma -80% | SK-MEL-2 melanoma -94.6% | SN12C renal 1.94% | UO-31 renal -73.5% | TK-10 renal -83.9% | ACHN renal -93% | CAKI-1 renal -69.6% | A498 renal -0.29% | CCRF-CEM leukemia -21.9% | MOLT-4 leukemia -35.1%

O=C(NN1C(=O)CSC1c1ccc(Cl)cc1)c1cccnc1 (stereo not given)
inactive: HT29 colon 109% | SNB-75 CNS 110% | SNB-19 CNS 113% | U251 CNS 99.5% | PC-3 prostate 93.6% | SK-MEL-5 melanoma 102% | UACC-62 melanoma 125% | LOX IMVI melanoma 102% | SK-MEL-2 melanoma 109% | EKVX NSCLC 95.2% | SN12C renal 131% | UO-31 renal 72.2% | TK-10 renal 107% | ACHN renal 113% | CAKI-1 renal 98.2% | CCRF-CEM leukemia 99.5%

COc1ccc2c(c1)N(CCO)C1=C(C(=O)OC1)C2c1cc(OC)c(OC)c(OC)c1 (stereo not given)
active: HT29 colon -4.82% | U251 CNS 9.9% | SK-MEL-5 melanoma -24.7% | UACC-62 melanoma 8.69% | CAKI-1 renal 6.97% | A498 renal -12.2%
inactive: SNB-75 CNS 38.3% | SNB-19 CNS 19.1% | PC-3 prostate 21.9% | LOX IMVI melanoma 25.1% | EKVX NSCLC 40.3% | SN12C renal 26% | UO-31 renal 15.2% | TK-10 renal 66% | ACHN renal 32.8% | CCRF-CEM leukemia 11.6% | MOLT-4 leukemia 19.3% | SR leukemia 23.5%

COc1ccccc1CNCCN1C(=O)c2ccc3c4c(ccc(c24)C1=O)C(=O)N(CCNCc1ccccc1OC)C3=O
active: HT29 colon -36.1% | SNB-75 CNS -96.1% | SNB-19 CNS -91.4% | U251 CNS -81.4% | PC-3 prostate -75.4% | SK-MEL-5 melanoma -100% | UACC-62 melanoma -93.3% | LOX IMVI melanoma -82.3% | SK-MEL-2 melanoma -74.6% | EKVX NSCLC -78.1% | SN12C renal -91% | UO-31 renal -92.4% | TK-10 renal -30.8% | ACHN renal -59.6% | CAKI-1 renal -31.3% | CCRF-CEM leukemia -50.3% | MOLT-4 leukemia -41.9% | SR leukemia -47.1%

CCN(CCCCCCN1CC(=O)N(CCCCCCN(CC)Cc2ccccc2OC)CC1=O)Cc1ccccc1OC
inactive: HT29 colon 20% | SNB-75 CNS 76.6% | SNB-19 CNS 94.8% | U251 CNS 88.8% | PC-3 prostate 77.1% | SK-MEL-5 melanoma 90.9% | UACC-62 melanoma 104% | LOX IMVI melanoma 85.8% | SK-MEL-2 melanoma 63.4% | EKVX NSCLC 72.9% | SN12C renal 93.9% | UO-31 renal 91.9% | TK-10 renal 87.6% | ACHN renal 110% | CAKI-1 renal 90.3% | MOLT-4 leukemia 42.7% | SR leukemia 39.3%

CCCC1(CC(=O)O)OCCc2c1[nH]c1ccccc21 (stereo not given)
inactive: HT29 colon 110% | SNB-75 CNS 65.8% | SNB-19 CNS 128% | U251 CNS 108% | PC-3 prostate 91.7% | SK-MEL-5 melanoma 100% | UACC-62 melanoma 93.2% | LOX IMVI melanoma 108% | SK-MEL-2 melanoma 114% | EKVX NSCLC 120% | SN12C renal 98% | UO-31 renal 86.4% | TK-10 renal 113% | ACHN renal 111% | CAKI-1 renal 91% | A498 renal 106% | MOLT-4 leukemia 87.3% | SR leukemia 84%
